In PubChem BioAssay AID652106 (National Center for Advancing Translational Sciences (NCATS), 2013):
The campaign covered roughly 370,000 compounds. About 500 (0.14%) were called active. Another 2% or so got no clear call; they are omitted. Calls follow the shape of the dose curve; as a rule, active = well fitted activation curve with a large enough effect; inconclusive = small, poorly fitted or top-dose-only effect; inactive = no such curve, though single readings can be large or run the other way. The list comes from a sample in which actives are over-represented; it also holds similar structures and randomly drawn compounds. Entries that show only a call come without a potency.
Potency is read from the fitted curve at half-maximal effect.

Assay: qHTS of alpha-syn Inhibitors; also: nearly all actives have a fitted effect of over 65% in size
Settings: Yeast expressing alpha-synuclein, BacTiter-Glo, 24 h; Potency: growth rescue; series mostly up to 46.1 µM
Excerpt: The goal of this project is to identify new chemical probes capable of reversing the toxicity associated with the Parkinson disease-related protein, alpha-synuclein. Compounds will be selected on their ability to restore growth in yeast cells expressing toxic levels of alpha-synuclein. These compounds will provide a complementary approach to deciphering the tangled mechanisms of toxicity and protection that we have uncovered through genome-wide genetic screens and are beginning to uncover in a large-scale proteomics analysis with mass spectroscopy. To this end, a miniaturized assay was developed to be screened against the Molecular Libraries Small Molecule Repository (MLSMR) to discover alpha-synuclein inhibitors. Please note that in the set-up this yeast-based assay compounds that inhibit as alpha-syn, have a read-out as activators. NIH Chemical Genomics Center [NCGC] NIH Molecular Libraries Probe Centers Network [MLPCN] MLPCN Grant: NS060957 Assay Submitter (PI): Susan Lindquist, Whitehead Institute/MIT
Dispense 2.5 microL yeast galactose medium per 1536-well plate, pin compound, dispense 2.5 microL alpha-synuclein expressing yeast in galactose medium at OD600=0.02 (pregrown in raffinose medium to mid-log phase) per well, incubate for 24 hr at 30 deg C, and cell growth will be measured using 5 microL of Bactiter/Glo reagent to entire plate and read using Luminescence Protocol in ViewLux.
In the case of `O=C(NCC1=C(c2ccc3ccccc3c2)C[C@@H]2CC[C@H]1N2Cc1ccco1)c1cccs1`, the Potency is reported as 3.55 µM (active). With `CC(=O)c1c(O)c(C)c(O)c(Cc2c(O)c3c(c(C(=O)/C=C/c4ccccc4)c2O)OC(C)(C)C=C3)c1O` the Potency was “inactive”. With `O=C(O)/C=C/c1ccc2c(c1)OCO2` the Potency was “inactive”. With `N#Cc1c(Cl)c(Cl)c(Cl)c(C#N)c1Cl` the Potency was “inactive”. For `c1ccc(Cc2nn3c(Cn4cnc5ccccc54)nnc3s2)cc1`, the Potency was “inactive”. For `C[C@@H]1C[C@@H]2O[C@H]2/C=C\C=C\C(=O)Cc2c(Cl)c(O)cc(O)c2C(=O)O1`, the Potency was 7.94 µM (active). With `Cc1ncoc1C(=O)NCC1=C(c2cccc3ccccc23)C[C@@H]2CC[C@H]1N2Cc1ccco1` the Potency was “inactive”. With `COc1ccc(NC(=O)Nc2cccc3cccnc23)cc1` the Potency was “inactive”. With `CC(=O)NCC1=C(c2ccc3ccccc3c2)C[C@@H]2CC[C@H]1N2Cc1ccco1` the Potency was “inactive”.
